Experimental data: PubChem BioAssay
Calls of active or inactive are those of the source.

How the values were obtained:
Albumin (Bos taurus) = Albumin (Bos taurus) (UniProt P02769); experiment: compounds binding labelled BSA control protein – biochemical, small-molecule microarray, Alexa647 label, 635/667 nm fluorescence, artefact control for SMM control protein annotation, profiling panel (AID 1118); details: BSA-A647 binding, fluorescence 635 nm, higher = more signal;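 also: score merges 667 nm emission intensity and signal-to-noise per printed compound spot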
[1] = probe aXIP binding to arrayed compounds – biochemical, NeuroSMM set, 635/667 nm fluorescence, primary screen (AID 1119); details: small-molecule microarray, higher = more signal, called active from +8 up or from −8 down;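 also: probe is the protein aXip251-270 applied at 1 µg/mL to compound-printed slides; binding of probe to printed compounds measured as 667 nm fluorescence plus signal to noise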
[2] = probe aNOTCH3 binding on compound microarray – biochemical, small-molecule microarray, 635/667 nm fluorescence, primary screen (AID 1120); details: higher = more signal;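 also: probe is a biotin-tagged antibody raised against NOTCH3 rather than NOTCH3 protein; score merges spot fluorescence near 667 nm with spot signal to noise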
[3] = probe aNOTCH2 binding on compound microarray – biochemical, small-molecule microarray, 635/667 nm fluorescence, primary screen (AID 1121); details: higher = more signal;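 also: score merges feature fluorescence read at 667 nm with its signal to noise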
[4] = target: Carbonic anhydrase 2 (Homo sapiens) (UniProt P00918); experiment: compounds binding carbonic anhydrase 2 – biochemical, small-molecule microarray, Alexa647-labelled CAII, profiling panel (AID 1122); details: CAII-A647 binding fluorescence, higher = more signal
[5] = COS7 lysate on small-molecule microarray, probe aHis, 635 nm (AID 1123); details: COS7 cell lysate, fluorescence, higher = more signal;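 also: z-score combines 667nm fluorescence intensity with signal-to-noise per printed compound spot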
[6] = probe aLAP1 signal on lysate-treated microarray – cell lysate, small-molecule microarray, COS7 lysate, primary screen (AID 1124); details: probe aLAP1, fluorescence, higher = more signal;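 also: lysate comes from COS7 cells expressing LAP1 and is applied at 0.3 µg/mL; score merges spot fluorescence near 667 nm with signal-to-noise over triplicate slides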
Sam68 (KHDRBS1) = experiment: compounds binding KHDRBS1 protein – biochemical, small-molecule microarray, 635 nm fluorescence, primary screen (AID 1125); details: higher = more signal;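 also: score merges 667 nm channel intensity with signal to noise over triplicate slides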
[7] = system: Chordin-like protein 2 (CHRDL2); experiment: compounds binding chordin-like 2 – biochemical, small-molecule microarray, 635 nm fluorescence, primary screen (AID 1126); details: fluorescence 635 nm, higher = more signal;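 also: printed compound slides probed with Chrdl2 protein at 4 µg/mL for 1 h at 4 C; score merges 667 nm emission intensity with signal to noise over three replicate slides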
[8] = target: Concanavalin-A (Canavalia ensiformis) (UniProt P02866); experiment: compounds binding concanavalin A lectin – biochemical, small-molecule microarray, Alexa647 label, 635 nm, artefact control for SMM control protein annotation, primary screen (AID 1127); details: ConA-A647 binding fluorescence, higher = more signal;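 also: z combines 667 nm emission intensity with signal-to-noise across three replicate slides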
[9] = compounds binding Alexa647 anti-His antibody – biochemical, small-molecule microarray, 635 nm fluorescence, artefact control for SMM control protein annotation, primary screen (AID 1128); details: higher = more signal;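 also: score merges feature fluorescence with signal-to-noise for each printed compound spot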
[10] = system: Human papillomavirus type 1a E7 protein (residues 1-88); experiment: HPV1a E7 small-molecule binders, primary screen, biochemical, small-molecule microarray, residues 1-88, 635 nm (AID 1129); details: small-molecule microarray binding, fluorescence 635 nm; higher = more signal
[11] = target: Focal adhesion kinase 1 (Homo sapiens) (UniProt Q05397); experiment: PTK2 protein binding on printed compound slides – biochemical, small-molecule microarray, 635/667 nm fluorescence, BSA, DTT, primary screen (AID 1130); details: 635 nm fluorescence, higher = more signal;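 also: composite of spot emission at 667 nm and signal to noise over triplicate slides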
[12] = system: Fibrinogen (Alexa647-labelled); experiment: Alexa647-fibrinogen binding to printed small molecules – biochemical, small-molecule microarray, 635/667 nm fluorescence, artefact control for SMM control-protein annotation, profiling panel (AID 1131); details: fibrinogen-A647 binding fluorescence, higher = more signal;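 also: z-score merges 667 nm fluorescence with per-spot signal-to-noise over triplicate slides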
[13] = target: Follistatin (Homo sapiens) (UniProt P19883); experiment: FST protein binding to printed compounds – biochemical, small-molecule microarray, 635/667 nm fluorescence, primary screen (AID 1132); details: 635 nm fluorescence, higher = more signal
[14] = target: Fibroblast growth factor 2 (Homo sapiens) (UniProt P09038); experiment: basic fibroblast growth factor binding to printed compounds – biochemical, small-molecule microarray, 635/667 nm fluorescence, primary screen (AID 1133); details: FGF2, fluorescence 635/667, higher = more signal
[15] = JC-1 mitochondrial potential readout, lung cancer cells – cell-based, A549, JC-1 fluorescence, basal, 24 h, 100 nL, profiling panel (AID 1138); details: higher = more signal;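 also: A549 lung adenocarcinoma cells under basal conditions with no added stimulus; test concentration not given here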
Lefty1 = Lefty1 protein binding to printed compounds – biochemical, small-molecule microarray, 635/667 nm fluorescence, primary screen (AID 1139); details: fluorescence 635/667, higher = more signal
[16] = system: wheat germ agglutinin (Triticum aestivum), Alexa647-labelled; experiment: Alexa647-WGA lectin binding to printed small molecules – biochemical, small-molecule microarray, 635/667 nm fluorescence, artefact control for SMM control-protein annotation, profiling panel (AID 1140); details: WGA-A647 binding, 635 nm fluorescence, higher = more signal;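 also: score merges 667 nm feature emission with signal to noise over triplicate slides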
[17] = target: Luciferin 4-monooxygenase (Photinus pyralis) (UniProt P08659); experiment: inhibition of purified Photinus pyralis luciferase – biochemical, luminescence, purified enzyme, 2006 set, primary screen (AID 1141); details: purified firefly luciferase, SteadyGlo luminescence, 30 min; higher = more signal, called active from +8 up or from −8 down;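 also: cell-free assay with purified firefly luciferase at 100 ng per well in PBS; test concentration not given here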
Sequence of Luciferin 4-monooxygenase (Photinus pyralis) (P08659 whole entry, looked up): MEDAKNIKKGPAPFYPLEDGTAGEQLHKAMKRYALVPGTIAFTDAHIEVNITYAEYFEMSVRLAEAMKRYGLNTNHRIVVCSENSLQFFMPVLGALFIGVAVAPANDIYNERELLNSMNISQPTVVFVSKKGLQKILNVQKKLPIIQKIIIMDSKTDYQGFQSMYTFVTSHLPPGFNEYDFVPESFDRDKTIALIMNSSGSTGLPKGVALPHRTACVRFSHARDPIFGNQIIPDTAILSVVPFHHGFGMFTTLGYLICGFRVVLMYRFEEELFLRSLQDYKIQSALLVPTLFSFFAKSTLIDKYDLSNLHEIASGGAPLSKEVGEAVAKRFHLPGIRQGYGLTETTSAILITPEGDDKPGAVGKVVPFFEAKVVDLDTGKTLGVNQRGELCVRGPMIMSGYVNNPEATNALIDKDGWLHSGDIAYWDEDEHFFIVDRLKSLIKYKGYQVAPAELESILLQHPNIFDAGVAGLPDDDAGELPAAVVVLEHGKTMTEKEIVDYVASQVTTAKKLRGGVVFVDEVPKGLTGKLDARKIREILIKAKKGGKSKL

Sequence of Fibroblast growth factor 2 (Homo sapiens) (P09038 whole entry, looked up): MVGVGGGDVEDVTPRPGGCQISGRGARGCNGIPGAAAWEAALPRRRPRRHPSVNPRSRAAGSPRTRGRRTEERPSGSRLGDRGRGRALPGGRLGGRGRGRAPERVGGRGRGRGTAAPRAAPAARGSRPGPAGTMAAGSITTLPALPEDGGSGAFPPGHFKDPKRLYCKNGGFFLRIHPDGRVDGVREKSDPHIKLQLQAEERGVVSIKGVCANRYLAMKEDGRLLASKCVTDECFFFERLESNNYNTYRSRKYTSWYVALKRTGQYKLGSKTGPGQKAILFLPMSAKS
Sequence of Albumin (Bos taurus) (P02769 whole entry, looked up): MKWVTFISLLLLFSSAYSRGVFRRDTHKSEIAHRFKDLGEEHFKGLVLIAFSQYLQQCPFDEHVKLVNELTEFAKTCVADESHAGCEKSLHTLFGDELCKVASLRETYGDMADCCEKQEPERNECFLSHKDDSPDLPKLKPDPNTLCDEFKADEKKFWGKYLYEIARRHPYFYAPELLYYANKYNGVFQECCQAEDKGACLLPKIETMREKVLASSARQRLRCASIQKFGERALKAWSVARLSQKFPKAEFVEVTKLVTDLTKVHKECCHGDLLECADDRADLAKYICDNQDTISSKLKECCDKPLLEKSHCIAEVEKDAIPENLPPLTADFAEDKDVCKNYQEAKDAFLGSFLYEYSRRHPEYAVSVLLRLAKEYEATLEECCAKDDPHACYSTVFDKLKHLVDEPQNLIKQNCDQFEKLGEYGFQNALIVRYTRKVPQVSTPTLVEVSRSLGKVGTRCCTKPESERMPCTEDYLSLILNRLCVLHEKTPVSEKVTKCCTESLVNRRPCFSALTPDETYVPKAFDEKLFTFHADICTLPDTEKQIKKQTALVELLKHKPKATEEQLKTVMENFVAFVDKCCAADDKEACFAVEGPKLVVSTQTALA
Sequence of Concanavalin-A (Canavalia ensiformis) (P02866 whole entry, looked up): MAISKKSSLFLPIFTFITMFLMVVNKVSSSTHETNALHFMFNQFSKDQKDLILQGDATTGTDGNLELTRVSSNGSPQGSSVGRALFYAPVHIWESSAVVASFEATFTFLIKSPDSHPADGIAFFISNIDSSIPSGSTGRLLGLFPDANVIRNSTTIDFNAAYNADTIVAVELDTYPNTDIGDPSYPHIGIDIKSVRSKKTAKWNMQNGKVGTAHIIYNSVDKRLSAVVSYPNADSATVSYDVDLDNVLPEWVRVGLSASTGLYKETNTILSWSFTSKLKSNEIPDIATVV
Sequence of Follistatin (Homo sapiens) (P19883 whole entry, looked up): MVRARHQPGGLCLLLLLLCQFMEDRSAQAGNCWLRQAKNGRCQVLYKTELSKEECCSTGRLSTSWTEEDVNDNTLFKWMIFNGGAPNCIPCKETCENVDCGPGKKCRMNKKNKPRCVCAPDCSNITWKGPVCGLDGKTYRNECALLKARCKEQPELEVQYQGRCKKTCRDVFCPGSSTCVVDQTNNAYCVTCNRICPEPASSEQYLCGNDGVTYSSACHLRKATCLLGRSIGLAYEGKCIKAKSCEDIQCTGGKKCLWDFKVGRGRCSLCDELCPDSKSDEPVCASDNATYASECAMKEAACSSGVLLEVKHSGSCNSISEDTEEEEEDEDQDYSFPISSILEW
Sequence of Focal adhesion kinase 1 (Homo sapiens) (Q05397 whole entry, looked up): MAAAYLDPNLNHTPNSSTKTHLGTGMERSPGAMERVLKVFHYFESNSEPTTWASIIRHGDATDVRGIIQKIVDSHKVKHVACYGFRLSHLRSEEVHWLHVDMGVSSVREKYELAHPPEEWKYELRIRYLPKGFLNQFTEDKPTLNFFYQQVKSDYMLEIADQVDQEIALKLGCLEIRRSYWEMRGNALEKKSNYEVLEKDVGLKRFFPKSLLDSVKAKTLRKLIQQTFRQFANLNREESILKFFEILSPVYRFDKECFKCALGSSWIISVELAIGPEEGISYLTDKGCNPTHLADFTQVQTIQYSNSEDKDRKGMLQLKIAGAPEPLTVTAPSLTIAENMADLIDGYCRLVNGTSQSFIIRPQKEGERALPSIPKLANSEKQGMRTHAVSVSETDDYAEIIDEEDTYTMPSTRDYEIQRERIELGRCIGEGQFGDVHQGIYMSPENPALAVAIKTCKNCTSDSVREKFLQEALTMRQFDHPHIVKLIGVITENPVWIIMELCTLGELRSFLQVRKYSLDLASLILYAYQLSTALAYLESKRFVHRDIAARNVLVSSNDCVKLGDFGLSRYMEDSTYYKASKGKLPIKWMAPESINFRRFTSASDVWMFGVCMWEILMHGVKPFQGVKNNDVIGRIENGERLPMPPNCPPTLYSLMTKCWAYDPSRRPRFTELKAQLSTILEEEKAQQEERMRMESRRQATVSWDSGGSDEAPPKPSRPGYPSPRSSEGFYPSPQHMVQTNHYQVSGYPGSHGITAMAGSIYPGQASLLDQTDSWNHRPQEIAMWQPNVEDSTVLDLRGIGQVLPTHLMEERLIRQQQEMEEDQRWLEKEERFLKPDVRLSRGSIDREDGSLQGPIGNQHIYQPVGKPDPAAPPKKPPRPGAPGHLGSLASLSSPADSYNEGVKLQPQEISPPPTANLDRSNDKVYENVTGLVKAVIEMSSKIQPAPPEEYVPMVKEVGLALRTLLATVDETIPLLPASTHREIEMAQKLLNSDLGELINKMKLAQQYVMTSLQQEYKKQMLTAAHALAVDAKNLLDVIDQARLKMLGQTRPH

C=CCC(OC(C)=O)[C@@H]1[C@@H](N(Cc2ccc(-c3ccccc3)cc2)C(=O)c2ccc(-c3ccccc3)cc2)c2cc(OCCCO)ccc2N1C(=O)Cc1ccc2ccccc2c1 (stereo not given in full)
composite z-score (Albumin (Bos taurus)): 0.108
composite Z-score [1]: -0.316 (inactive)
composite z-score [2]: -0.0057
composite z-score [3]: -0.213
composite z-score [4]: 0.002
composite z-score [5]: 0.522
composite z-score [6]: -0.0155
composite z-score (Sam68 (KHDRBS1)): 0.621
composite z-score [7]: 0.156
composite z-score [8]: -0.288
composite z-score [9]: 1.13
composite z-score [10]: -0.0959
composite z-score [11]: -0.0802
composite z-score [12]: 0.51
composite z-score [13]: 0.456
composite z-score [14]: -0.275
z-score [15]: 0.857
composite z-score (Lefty1): 0.211
composite z-score [16]: 0.0685
z-score [17]: -0.785 (inactive)

CC(C)N1C(=O)c2ccccc2[C@](C)(C(=O)NCCN2CCOCC2)[C@@H]1c1ccc(CO)cc1
composite z-score (Albumin (Bos taurus)): 0.406
composite Z-score [1]: -0.523 (inactive)
composite z-score [2]: -0.0697
composite z-score [3]: -0.195
composite z-score [4]: 0.766
composite z-score [5]: 2.48
composite z-score [6]: 0.385
composite z-score (Sam68 (KHDRBS1)): 0.359
composite z-score [7]: -1.12
composite z-score [8]: -0.0721
composite z-score [9]: -0.293
composite z-score [10]: -0.0941
composite z-score [11]: 0.356
composite z-score [12]: -0.726
composite z-score [13]: 0.897
composite z-score [14]: -0.574
z-score [15]: -0.662
composite z-score (Lefty1): -0.117
composite z-score [16]: -0.489
z-score [17]: -0.265 (inactive)

CCCC[C@@H]1C[C@H]1[C@@H](NC(=O)c1cccs1)c1ccc(-c2ccccc2)cc1
composite z-score (Albumin (Bos taurus)): 0.1
composite Z-score [1]: -0.252 (inactive)
composite z-score [2]: 0.206
composite z-score [3]: -0.14
composite z-score [4]: 0.254
composite z-score [5]: 0.874
composite z-score [6]: -0.202
composite z-score (Sam68 (KHDRBS1)): 0.393
composite z-score [7]: 0.0355
composite z-score [8]: 0.432
composite z-score [9]: 0.433
composite z-score [10]: 0.852
composite z-score [11]: 0.0412
composite z-score [12]: 0.149
composite z-score [13]: 0.552
composite z-score [14]: -0.292
z-score [15]: 0.319
composite z-score (Lefty1): 0.361
composite z-score [16]: 0.849
z-score [17]: 1.65 (inactive)

CC(C)NC(=O)[C@@]1(C)c2ccccc2C(=O)N(Cc2cc(C(F)(F)F)cc(C(F)(F)F)c2)[C@H]1c1ccc(CO)cc1
composite z-score (Albumin (Bos taurus)): -0.47
composite Z-score [1]: -0.0197 (inactive)
composite z-score [2]: -0.165
composite z-score [3]: -0.123
composite z-score [4]: 0.689
composite z-score [5]: 2.07
composite z-score [6]: -0.208
composite z-score (Sam68 (KHDRBS1)): 0.784
composite z-score [7]: -1.39
composite z-score [8]: 0.0957
composite z-score [9]: -0.229
composite z-score [10]: 0.272
composite z-score [11]: 0.0662
composite z-score [12]: -0.285
composite z-score [13]: -0.101
composite z-score [14]: -0.741
z-score [15]: 1.21
composite z-score (Lefty1): -0.146
composite z-score [16]: -0.568
z-score [17]: -0.734 (inactive)

C=CCNC(=O)[C@@H]1[C@H]2C(=O)O[C@H](c3ccccc3)[C@H](c3ccccc3)N2[C@H](c2ccc(OCCO)cc2)[C@@]12C(=O)Nc1ccc(C#CCC(C(=O)OC)C(=O)OC)cc12
composite z-score (Albumin (Bos taurus)): 0.64
composite Z-score [1]: 0.788 (inactive)
composite z-score [2]: 0.277
composite z-score [3]: 0.0302
composite z-score [4]: 0.641
composite z-score [5]: 2
composite z-score [6]: 0.978
composite z-score (Sam68 (KHDRBS1)): 1.29
composite z-score [7]: 0.392
composite z-score [8]: 1.16
composite z-score [9]: 2.67
composite z-score [10]: 1.2
composite z-score [11]: 0.913
composite z-score [12]: 0.641
composite z-score [13]: 0.85
composite z-score [14]: 0.582
z-score [15]: -0.21
composite z-score (Lefty1): 0.728
composite z-score [16]: 1.25
z-score [17]: -1.08 (inactive)
